Potency data for 28 compounds are collected here from PubChem BioAssay (NCATS).

SMILES strings stand for the structures. Records with an inconclusive call do not appear. Calls of active or inactive are those of the source. Unless noted, calls come from the whole dose curve.

Assay [1] in a line: qHTS for Inhibitors of the Functional Ribonucleoprotein Complex (vRNP) of Lassa (LASV) Arenavirus: LASV Primary Screen - GLuc reporter signal (AID 1347082; calls by dose curve; tested in HEK293 reporter line; note: series mostly up to about 57 µM; nearly all actives have a fitted effect of over 60% in size). A general note: qHTS replaces the single test concentration by a dilution series.
A short description of assay [2]: qHTS for Inhibitors of the Functional Ribonucleoprotein Complex (vRNP) of Lassa (LASV) Arenavirus: Viability assay - alamar blue signal for LASV Primary Screen (AID 1347083; calls by dose curve; tested in HEK293 reporter line; note: nearly all actives have a fitted effect of over 80% in size; note: potency is the fitted concentration of half-maximal effect).
Assay [3] in a line: qHTS for Inhibitors of the Functional Ribonucleoprotein Complex (vRNP) of Lymphocytic Choriomeningitis Arenaviruses (LCMV): Viability assay - alamar blue signal for LCMV Primary Screen (AID 1347085; calls by dose curve; tested in HEK293 reporter line; note: nearly all actives have a fitted effect of over 80% in size; note: potency is the fitted concentration of half-maximal effect).
Assay [4] has as its target Nucleoprotein (Lymphocytic choriomeningitis virus (strain Armstrong)) (UniProt P09992). Description: qHTS for Inhibitors of the Functional Ribonucleoprotein Complex (vRNP) of Lymphocytic Choriomeningitis Arenaviruses (LCMV): LCMV Primary Screen - GLuc reporter signal (AID 1347086). Note: nearly all actives have a fitted effect of over 70% in size. Note: potency is the fitted concentration of half-maximal effect.

Nucleoprotein (Lymphocytic choriomeningitis virus (strain Armstrong)), sequence (P09992 whole entry, looked up): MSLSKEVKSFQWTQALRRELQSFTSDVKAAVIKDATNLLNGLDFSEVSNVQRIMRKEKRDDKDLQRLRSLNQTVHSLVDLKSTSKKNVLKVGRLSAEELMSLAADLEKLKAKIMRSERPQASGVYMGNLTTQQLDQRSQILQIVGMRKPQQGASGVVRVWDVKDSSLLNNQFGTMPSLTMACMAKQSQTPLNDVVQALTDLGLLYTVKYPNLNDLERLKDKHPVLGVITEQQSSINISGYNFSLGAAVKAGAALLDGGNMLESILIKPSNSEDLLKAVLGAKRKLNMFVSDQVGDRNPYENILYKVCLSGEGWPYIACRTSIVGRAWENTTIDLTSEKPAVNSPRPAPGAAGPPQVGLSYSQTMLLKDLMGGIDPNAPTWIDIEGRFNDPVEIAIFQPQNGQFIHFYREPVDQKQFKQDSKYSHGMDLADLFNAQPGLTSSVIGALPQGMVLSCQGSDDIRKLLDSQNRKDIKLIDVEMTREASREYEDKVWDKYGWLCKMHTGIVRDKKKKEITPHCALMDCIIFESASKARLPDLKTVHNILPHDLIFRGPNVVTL

Turning to `O=C(O)COCCN1CCN(C(c2ccccc2)c2ccc(Cl)cc2)CC1` (configuration not stated), the Potency result in assay [1], in assay [2], in assay [3] and in assay [4] was “inactive” each time.

In the case of `CC[C@]1(O)C[C@H]2CN(CCc3c([nH]c4ccccc34)[C@@](C(=O)OC)(c3cc4c(cc3OC)N(C=O)[C@H]3[C@@](O)(C(=O)OC)[C@H](OC(C)=O)[C@]5(CC)C=CCN6CC[C@]43[C@@H]65)C2)C1`, the Potency entry in assay [1] was “inactive”. In addition, the Potency in assay [2] is 15.3 nM (active); in assay [3], 6.1 nM (active); in assay [4], 15.3 nM (active).

For `C[N+]1(C)CCC(OC(=O)C(O)(c2ccccc2)C2CCCC2)C1` (configuration not stated), the Potency result in assay [1], in assay [2], in assay [3] and in assay [4] was “inactive” each time.

With `O=NN(CCCl)C(=O)NC1CCCCC1`, the Potency result in assay [1], in assay [2], in assay [3] and in assay [4] was “inactive” throughout.

For `CN(C)CCC[C@@]1(c2ccc(F)cc2)OCc2cc(C#N)ccc21`, the Potency result in assay [1], in assay [2], in assay [3] and in assay [4] was “inactive” each time.

In the case of `Cc1ncc([N+](=O)[O-])n1CCO`, the Potency entry in assay [1], in assay [2], in assay [3] and in assay [4] was “inactive” throughout.

As to `CNC1(C)C2CCC(C2)C1(C)C` (configuration not stated), the Potency result in assay [1], in assay [2], in assay [3] and in assay [4] was “inactive” throughout.

Consider `CC1=C(C(=O)O)N2C(=O)[C@@H](NC(=O)[C@H](N)c3ccc(O)cc3)[C@H]2SC1`, for which the Potency result in assay [1], in assay [2], in assay [3] and in assay [4] was “inactive” in each case.

Regarding `OC(Cn1cncn1)(Cn1cncn1)c1ccc(F)cc1F`, the Potency entry in assay [1], in assay [2], in assay [3] and in assay [4] was “inactive” each time.

Turning to `O=NN(CCCl)C(=O)NCCCl`, the Potency entry in assay [1], in assay [2], in assay [3] and in assay [4] was “inactive” throughout.

With `CN1CC(=O)N/C1=N/C(=O)Nc1cccc(Cl)c1`, the Potency result in assay [1], in assay [2], in assay [3] and in assay [4] was “inactive” in each case.

Regarding `CCOC(=O)[C@H](CCc1ccccc1)N[C@@H](C)C(=O)N1Cc2ccccc2C[C@H]1C(=O)O`, the Potency result in assay [1], in assay [2], in assay [3] and in assay [4] was “inactive” throughout.

Turning to `O=C(O)CCCc1ccccc1`, the Potency entry in assay [1], in assay [2], in assay [3] and in assay [4] was “inactive” each time.

For `O=C(CCCN1CCC(O)(c2ccc(Cl)cc2)CC1)c1ccc(F)cc1`, the Potency entry in assay [1], in assay [2], in assay [3] and in assay [4] was “inactive” each time.

In the case of `c1cnc2cc3c(cc2n1)C1CNCC3C1`, the Potency result in assay [1], in assay [3] and in assay [4] was “inactive” each time. In addition, the Potency in assay [2] was 24300 nM (active).

On to `COC(=O)CCc1ccc(OCC(O)CNC(C)C)cc1` (configuration not stated), for which the Potency entry in assay [1], in assay [2], in assay [3] and in assay [4] was “inactive” throughout.

Regarding `N[C@@H]1CONC1=O`, the Potency entry in assay [1], in assay [2], in assay [3] and in assay [4] was “inactive” throughout.

In the case of `NC(=O)c1cn(Cc2c(F)cccc2F)nn1`, the Potency entry in assay [1], in assay [2], in assay [3] and in assay [4] was “inactive” each time.

`Cc1ccccc1C(=O)Nc1ccc(C(=O)N2CCCC(O)c3cc(Cl)ccc32)c(C)c1` (configuration not stated): the Potency result in assay [1], in assay [2], in assay [3] and in assay [4] was “inactive” each time.

With `CC(C)Nc1cccnc1N1CCN(C(=O)c2cc3cc(NS(C)(=O)=O)ccc3[nH]2)CC1`, the Potency result in assay [1], in assay [2], in assay [3] and in assay [4] was “inactive” throughout.

Consider `CCCN(CCc1cccs1)[C@H]1CCc2c(O)cccc2C1`, for which the Potency entry in assay [1], in assay [2], in assay [3] and in assay [4] was “inactive” throughout.

`C[C@@H](c1ncncc1F)C(O)(Cn1cncn1)c1ccc(F)cc1F` (some centres not stated): the Potency result in assay [1], in assay [2], in assay [3] and in assay [4] was “inactive” throughout.

With `C[C@](N)(Cc1ccc(O)c(O)c1)C(=O)O`, the Potency entry in assay [1], in assay [2], in assay [3] and in assay [4] was “inactive” in each case.

In the case of `CC(=O)SC[C@@H](C)C(=O)N1CCC[C@H]1C(=O)N[C@@H](Cc1ccccc1)C(=O)O`, the Potency entry in assay [1], in assay [2], in assay [3] and in assay [4] was “inactive” in each case.

For the compound `CCCN(CCC)S(=O)(=O)c1ccc(C(=O)O)cc1`, the Potency entry in assay [1], in assay [2], in assay [3] and in assay [4] was “inactive” throughout.

For the compound `CCN1CCN(C(=O)N[C@@H](C(=O)N[C@@H]2C(=O)N3C(C(=O)O)=C(CSc4nnnn4C)CS[C@H]23)c2ccc(O)cc2)C(=O)C1=O`, the Potency result in assay [1], in assay [2], in assay [3] and in assay [4] was “inactive” throughout.

As for `CC(=O)N[C@@H](CS)C(=O)O`, the Potency result in assay [1], in assay [2], in assay [3] and in assay [4] was “inactive” in each case.

In the case of `O=c1[nH]cnc2c1ncn2[C@H]1CC[C@@H](CO)O1`, the Potency entry in assay [1], in assay [2], in assay [3] and in assay [4] was “inactive” each time.
